Our source for the inhibition values is ChEMBL document CHEMBL1961873, “Compounds: GSK PKIS; Assays: Nanosyn kinase panel” (2012).

Each structure is given as a SMILES string.

For assay [1], the target named is Protein kinase C gamma type (Homo sapiens) (UniProt P05129). As to conditions: at 1 µM.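 Further: each value is an averaged percent inhibition of the enzyme.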
Assay [2] deals with T1, Protein kinase C iota type (Homo sapiens) (UniProt P41743).
T1 sequence (whole entry): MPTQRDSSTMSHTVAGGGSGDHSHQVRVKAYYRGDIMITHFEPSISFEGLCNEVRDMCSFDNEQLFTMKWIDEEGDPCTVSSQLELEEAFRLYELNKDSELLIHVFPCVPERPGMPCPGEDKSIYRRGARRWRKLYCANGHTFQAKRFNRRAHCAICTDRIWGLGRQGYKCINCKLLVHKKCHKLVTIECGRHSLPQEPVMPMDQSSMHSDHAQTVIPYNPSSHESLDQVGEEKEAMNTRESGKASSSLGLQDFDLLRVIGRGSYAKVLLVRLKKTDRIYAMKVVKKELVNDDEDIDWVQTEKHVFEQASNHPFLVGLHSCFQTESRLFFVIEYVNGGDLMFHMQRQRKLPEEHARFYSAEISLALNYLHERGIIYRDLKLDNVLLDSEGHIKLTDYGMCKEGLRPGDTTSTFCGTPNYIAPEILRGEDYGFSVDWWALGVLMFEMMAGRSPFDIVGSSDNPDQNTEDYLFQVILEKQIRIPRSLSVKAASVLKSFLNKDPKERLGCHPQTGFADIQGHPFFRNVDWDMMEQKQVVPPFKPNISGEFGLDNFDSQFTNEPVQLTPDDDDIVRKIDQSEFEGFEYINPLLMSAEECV
As to conditions: at 0.1 µM.

The target of assay [3] is T1, Protein kinase C iota type (Homo sapiens). The conditions noted are these: at 1 µM.
In assay [4] the target is Protein kinase C theta type (Homo sapiens) (UniProt Q04759). As to conditions: at 0.1 µM.
Sequence of Protein kinase C theta type (Homo sapiens) (Q04759 whole entry, looked up): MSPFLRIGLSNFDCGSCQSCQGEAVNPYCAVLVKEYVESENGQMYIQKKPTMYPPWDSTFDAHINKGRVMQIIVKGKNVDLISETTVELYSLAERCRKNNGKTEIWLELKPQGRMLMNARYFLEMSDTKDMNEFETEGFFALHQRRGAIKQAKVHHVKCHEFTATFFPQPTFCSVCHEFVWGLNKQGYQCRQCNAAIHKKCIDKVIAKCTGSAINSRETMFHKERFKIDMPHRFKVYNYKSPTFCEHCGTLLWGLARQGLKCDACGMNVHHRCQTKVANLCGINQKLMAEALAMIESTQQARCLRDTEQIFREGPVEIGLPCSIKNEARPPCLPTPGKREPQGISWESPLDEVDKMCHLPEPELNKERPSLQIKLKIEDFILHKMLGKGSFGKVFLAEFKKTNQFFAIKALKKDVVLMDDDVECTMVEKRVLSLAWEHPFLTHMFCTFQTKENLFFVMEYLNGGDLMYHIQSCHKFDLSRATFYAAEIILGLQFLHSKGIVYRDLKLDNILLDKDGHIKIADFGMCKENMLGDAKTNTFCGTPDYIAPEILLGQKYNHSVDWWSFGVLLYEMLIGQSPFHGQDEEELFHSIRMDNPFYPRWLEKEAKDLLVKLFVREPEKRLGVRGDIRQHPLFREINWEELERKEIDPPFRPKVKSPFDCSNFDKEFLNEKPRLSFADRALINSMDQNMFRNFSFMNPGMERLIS
The target is the same in assay [5]. As to conditions: at 1 µM.
For assay [6], the target named is Protein kinase C beta type (Homo sapiens) (UniProt P05771). The conditions noted are these: at 0.1 µM.
Sequence of Protein kinase C beta type (Homo sapiens) (P05771 2-671 limits assumed): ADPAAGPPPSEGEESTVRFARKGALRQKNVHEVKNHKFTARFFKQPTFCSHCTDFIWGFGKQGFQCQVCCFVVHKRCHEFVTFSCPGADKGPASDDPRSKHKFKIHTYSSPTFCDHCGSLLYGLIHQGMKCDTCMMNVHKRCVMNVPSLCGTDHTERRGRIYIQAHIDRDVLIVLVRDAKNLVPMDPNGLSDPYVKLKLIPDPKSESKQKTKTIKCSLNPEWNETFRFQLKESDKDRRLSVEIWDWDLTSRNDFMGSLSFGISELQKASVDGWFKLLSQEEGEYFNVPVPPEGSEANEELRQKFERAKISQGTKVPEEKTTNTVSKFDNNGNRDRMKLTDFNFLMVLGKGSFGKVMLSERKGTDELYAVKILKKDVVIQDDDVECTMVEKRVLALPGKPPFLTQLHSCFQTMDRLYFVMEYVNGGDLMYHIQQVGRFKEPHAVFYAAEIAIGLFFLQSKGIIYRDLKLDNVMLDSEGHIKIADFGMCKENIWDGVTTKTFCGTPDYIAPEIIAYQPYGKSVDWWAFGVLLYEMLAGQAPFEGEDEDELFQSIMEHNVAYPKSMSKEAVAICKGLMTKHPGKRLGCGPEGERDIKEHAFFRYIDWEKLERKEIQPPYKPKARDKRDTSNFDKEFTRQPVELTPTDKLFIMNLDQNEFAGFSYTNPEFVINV
Assay [7] shares this target. As to conditions: at 1 µM.
Assay [8] concerns the target T2, Serine/threonine-protein kinase D1 (Homo sapiens) (UniProt Q15139).
T2 sequence (whole entry): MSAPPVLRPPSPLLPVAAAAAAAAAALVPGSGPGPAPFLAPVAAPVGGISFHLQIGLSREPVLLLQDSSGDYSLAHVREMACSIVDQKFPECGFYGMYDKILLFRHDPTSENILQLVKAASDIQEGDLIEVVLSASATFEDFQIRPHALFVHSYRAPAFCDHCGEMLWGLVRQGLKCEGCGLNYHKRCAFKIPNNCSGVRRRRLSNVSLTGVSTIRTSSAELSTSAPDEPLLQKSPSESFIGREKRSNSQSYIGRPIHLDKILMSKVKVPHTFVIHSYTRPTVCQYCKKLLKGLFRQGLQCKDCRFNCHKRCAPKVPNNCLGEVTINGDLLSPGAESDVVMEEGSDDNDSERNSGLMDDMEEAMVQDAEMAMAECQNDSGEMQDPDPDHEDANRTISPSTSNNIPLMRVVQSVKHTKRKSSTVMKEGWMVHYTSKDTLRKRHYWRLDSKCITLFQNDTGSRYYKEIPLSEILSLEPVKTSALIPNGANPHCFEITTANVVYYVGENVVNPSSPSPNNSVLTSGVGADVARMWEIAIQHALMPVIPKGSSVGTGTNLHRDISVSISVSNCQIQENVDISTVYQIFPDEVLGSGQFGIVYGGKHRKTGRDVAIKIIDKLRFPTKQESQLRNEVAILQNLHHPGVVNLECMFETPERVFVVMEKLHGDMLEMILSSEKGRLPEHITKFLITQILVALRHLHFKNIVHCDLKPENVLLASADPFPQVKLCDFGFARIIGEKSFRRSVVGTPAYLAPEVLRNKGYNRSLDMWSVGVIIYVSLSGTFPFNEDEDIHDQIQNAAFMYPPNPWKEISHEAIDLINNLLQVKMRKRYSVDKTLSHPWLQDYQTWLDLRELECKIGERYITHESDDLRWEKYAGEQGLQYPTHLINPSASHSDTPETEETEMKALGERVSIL
As to conditions: at 0.1 µM.

For assay [9], the target named is T2, Serine/threonine-protein kinase D1 (Homo sapiens). As to conditions: at 1 µM.
Assay [10] deals with T3, Serine/threonine-protein kinase D2 (Homo sapiens) (UniProt Q9BZL6).
T3 sequence (whole entry): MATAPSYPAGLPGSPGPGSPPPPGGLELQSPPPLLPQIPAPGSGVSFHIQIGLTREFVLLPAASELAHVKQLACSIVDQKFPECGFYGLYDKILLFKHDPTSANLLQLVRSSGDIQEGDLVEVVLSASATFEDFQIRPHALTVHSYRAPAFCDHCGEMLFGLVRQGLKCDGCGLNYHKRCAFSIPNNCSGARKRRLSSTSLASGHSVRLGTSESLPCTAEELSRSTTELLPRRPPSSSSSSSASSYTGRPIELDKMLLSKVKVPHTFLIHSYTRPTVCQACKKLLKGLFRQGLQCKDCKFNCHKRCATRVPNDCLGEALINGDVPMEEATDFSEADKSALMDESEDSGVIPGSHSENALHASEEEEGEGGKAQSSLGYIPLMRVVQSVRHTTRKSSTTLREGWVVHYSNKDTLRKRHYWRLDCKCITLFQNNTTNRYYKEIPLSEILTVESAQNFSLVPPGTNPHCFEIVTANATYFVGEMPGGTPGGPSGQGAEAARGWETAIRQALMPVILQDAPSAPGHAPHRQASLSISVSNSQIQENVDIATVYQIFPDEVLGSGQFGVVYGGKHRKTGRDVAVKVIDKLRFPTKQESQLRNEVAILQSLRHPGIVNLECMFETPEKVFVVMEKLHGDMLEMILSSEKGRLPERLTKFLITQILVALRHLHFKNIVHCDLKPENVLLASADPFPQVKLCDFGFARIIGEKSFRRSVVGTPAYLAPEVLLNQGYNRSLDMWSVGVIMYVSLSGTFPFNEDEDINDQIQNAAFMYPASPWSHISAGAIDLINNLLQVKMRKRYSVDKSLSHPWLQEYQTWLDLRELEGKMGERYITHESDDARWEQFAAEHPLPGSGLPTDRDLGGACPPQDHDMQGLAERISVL
As to conditions: at 0.1 µM.

The target of assay [11] is T3, Serine/threonine-protein kinase D2 (Homo sapiens). As to conditions: at 1 µM.
Assay [12] addresses T4, Serine/threonine-protein kinase D3 (Homo sapiens) (UniProt O94806).
T4 sequence (whole entry): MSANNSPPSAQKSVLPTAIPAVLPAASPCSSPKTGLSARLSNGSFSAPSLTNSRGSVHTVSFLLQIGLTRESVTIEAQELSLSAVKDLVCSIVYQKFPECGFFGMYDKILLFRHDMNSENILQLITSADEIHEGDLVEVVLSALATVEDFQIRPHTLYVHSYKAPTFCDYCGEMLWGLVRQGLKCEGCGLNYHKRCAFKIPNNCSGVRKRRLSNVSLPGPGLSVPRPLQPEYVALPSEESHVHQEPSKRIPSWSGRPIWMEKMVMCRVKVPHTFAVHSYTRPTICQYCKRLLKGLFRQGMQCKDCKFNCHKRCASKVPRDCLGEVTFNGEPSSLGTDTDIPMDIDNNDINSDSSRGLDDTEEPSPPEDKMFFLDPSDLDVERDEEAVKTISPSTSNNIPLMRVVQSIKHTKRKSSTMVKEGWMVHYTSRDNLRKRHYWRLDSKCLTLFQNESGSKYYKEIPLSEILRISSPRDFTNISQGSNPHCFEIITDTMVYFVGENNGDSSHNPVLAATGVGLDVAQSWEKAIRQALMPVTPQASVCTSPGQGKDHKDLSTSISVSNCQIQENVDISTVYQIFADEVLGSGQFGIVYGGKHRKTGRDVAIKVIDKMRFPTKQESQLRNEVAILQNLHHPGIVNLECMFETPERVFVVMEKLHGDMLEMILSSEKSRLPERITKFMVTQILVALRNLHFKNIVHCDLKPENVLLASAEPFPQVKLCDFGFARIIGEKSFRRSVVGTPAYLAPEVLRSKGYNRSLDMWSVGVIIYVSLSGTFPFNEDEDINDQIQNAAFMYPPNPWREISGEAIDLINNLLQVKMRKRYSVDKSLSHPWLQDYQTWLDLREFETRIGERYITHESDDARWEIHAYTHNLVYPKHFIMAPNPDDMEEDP
As to conditions: at 0.1 µM.

Assay [13] deals with T4, Serine/threonine-protein kinase D3 (Homo sapiens). The conditions noted are these: at 1 µM.
The target in assay [14] is T5, cGMP-dependent protein kinase 1 (Homo sapiens) (UniProt Q13976).
T5 sequence (whole entry): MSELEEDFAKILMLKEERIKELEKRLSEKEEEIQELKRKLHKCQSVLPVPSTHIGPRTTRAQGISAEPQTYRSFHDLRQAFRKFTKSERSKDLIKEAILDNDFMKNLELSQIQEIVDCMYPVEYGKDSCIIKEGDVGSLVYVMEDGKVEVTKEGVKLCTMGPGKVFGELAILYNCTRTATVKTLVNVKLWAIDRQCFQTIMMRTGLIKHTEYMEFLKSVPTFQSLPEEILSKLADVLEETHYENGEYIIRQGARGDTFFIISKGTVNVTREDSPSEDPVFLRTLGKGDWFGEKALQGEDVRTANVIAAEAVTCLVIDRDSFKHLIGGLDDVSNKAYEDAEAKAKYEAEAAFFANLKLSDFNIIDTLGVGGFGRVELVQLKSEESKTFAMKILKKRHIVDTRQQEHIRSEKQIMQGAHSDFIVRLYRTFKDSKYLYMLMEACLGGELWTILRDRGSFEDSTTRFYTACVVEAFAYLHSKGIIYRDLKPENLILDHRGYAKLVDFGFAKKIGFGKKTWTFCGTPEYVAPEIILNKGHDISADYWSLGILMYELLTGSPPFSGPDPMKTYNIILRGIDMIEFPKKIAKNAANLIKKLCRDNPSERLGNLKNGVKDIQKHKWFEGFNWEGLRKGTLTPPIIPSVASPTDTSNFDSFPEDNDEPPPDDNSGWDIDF
As to conditions: at 0.1 µM.

The target of assay [15] is T5, cGMP-dependent protein kinase 1 (Homo sapiens). The conditions noted are these: at 1 µM.
In assay [16] the target is T6, cGMP-dependent protein kinase 2 (Homo sapiens) (UniProt Q13237).
T6 sequence (whole entry): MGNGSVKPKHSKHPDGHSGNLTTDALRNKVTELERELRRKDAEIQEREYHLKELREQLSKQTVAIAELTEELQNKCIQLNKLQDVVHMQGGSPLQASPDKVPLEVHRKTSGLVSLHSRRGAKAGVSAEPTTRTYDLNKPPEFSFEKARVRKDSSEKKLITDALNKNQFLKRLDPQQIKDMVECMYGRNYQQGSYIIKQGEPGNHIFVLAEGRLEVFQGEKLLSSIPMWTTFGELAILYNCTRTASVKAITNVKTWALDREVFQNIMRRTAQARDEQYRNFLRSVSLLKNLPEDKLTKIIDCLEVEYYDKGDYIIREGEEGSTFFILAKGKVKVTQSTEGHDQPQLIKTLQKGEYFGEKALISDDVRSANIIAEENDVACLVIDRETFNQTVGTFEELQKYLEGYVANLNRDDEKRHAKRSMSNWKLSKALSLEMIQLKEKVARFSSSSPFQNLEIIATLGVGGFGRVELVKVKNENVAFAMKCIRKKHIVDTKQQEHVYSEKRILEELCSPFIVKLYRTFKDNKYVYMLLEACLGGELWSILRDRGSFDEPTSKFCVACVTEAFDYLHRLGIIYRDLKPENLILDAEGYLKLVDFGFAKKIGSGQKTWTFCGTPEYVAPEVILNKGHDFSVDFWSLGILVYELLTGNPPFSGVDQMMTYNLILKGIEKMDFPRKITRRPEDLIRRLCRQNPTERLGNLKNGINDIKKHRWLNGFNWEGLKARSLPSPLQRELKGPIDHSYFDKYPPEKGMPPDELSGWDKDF
The conditions noted are these: at 0.1 µM.

Assay [17] addresses T6, cGMP-dependent protein kinase 2 (Homo sapiens). The conditions noted are these: at 1 µM.
Assay [18] has as its target T7, cAMP-dependent protein kinase catalytic subunit PRKX (Homo sapiens) (UniProt P51817).
T7 sequence (whole entry): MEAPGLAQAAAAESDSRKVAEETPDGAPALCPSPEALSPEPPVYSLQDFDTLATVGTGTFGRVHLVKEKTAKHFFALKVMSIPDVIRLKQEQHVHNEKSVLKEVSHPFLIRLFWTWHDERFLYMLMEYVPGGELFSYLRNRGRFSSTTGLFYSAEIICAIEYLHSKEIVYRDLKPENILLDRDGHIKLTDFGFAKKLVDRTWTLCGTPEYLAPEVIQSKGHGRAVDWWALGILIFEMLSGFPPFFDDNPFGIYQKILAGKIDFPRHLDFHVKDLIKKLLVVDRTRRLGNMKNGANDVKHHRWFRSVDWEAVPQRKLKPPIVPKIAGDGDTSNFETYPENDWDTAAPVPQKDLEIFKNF
The conditions noted are these: at 0.1 µM.

For assay [19], the target named is T7, cAMP-dependent protein kinase catalytic subunit PRKX (Homo sapiens). As to conditions: at 1 µM.
Assay [20] concerns the target Rho-associated protein kinase 1 (Homo sapiens) (UniProt Q13464). The conditions noted are these: at 0.1 µM.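 Further: values are mean percent inhibition of ROCK1.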

Sequence of Rho-associated protein kinase 1 (Homo sapiens) (Q13464 2-1354 limits assumed): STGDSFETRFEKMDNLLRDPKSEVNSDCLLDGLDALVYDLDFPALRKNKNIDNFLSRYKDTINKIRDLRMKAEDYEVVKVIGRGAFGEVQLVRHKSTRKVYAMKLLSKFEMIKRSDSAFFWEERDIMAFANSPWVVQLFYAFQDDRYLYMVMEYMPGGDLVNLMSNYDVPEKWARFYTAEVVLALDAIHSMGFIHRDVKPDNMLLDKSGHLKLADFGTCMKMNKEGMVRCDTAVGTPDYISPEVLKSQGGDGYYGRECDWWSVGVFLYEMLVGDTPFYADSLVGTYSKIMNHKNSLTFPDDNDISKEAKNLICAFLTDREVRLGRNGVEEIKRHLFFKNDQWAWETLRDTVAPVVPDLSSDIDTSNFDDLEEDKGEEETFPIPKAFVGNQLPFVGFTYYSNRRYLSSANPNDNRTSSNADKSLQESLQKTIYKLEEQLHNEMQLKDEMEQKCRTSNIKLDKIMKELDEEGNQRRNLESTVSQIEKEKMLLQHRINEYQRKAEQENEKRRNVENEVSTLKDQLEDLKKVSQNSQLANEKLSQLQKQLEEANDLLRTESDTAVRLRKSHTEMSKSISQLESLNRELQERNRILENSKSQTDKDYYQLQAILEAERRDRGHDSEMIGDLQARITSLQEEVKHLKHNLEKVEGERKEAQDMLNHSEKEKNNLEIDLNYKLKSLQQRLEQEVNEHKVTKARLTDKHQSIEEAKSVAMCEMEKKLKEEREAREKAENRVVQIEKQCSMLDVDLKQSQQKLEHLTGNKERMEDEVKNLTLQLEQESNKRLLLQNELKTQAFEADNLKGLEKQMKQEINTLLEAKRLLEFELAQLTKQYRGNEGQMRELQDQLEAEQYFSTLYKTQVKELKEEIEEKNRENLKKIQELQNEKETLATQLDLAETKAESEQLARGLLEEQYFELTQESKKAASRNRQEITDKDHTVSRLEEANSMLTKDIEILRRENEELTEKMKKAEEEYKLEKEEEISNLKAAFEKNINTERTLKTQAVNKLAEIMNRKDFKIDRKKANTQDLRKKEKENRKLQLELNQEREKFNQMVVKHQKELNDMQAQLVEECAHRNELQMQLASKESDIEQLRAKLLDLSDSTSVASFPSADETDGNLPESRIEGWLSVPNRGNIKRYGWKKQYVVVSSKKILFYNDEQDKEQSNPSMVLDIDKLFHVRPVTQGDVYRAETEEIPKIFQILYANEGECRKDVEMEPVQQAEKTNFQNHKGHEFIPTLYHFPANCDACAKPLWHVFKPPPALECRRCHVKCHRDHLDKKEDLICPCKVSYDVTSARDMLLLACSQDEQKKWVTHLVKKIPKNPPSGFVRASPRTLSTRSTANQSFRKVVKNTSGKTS

For orientation: inhibition means the change of the read-out against control, counted positive when it falls. In the case of `CCCN1CCC(c2ccc(Nc3nc(Nc4cc(F)ccc4C(N)=O)c4cc[nH]c4n3)c(OC)c2)CC1`, the inhibition in [1] is 29.8%; in assay [2], 0.78%; in assay [3] it was 1.12%; in [4], 2.2%; in assay [5], 8.87%; in assay [6], 1.54%. In addition, the inhibition in assay [7] is 6.05%; in [8], 21.5%; in assay [9] it was 73.8%; in [10] it was 18%; in [11], 75.7%; in [12], 13.6%. Moreover, the inhibition in assay [13] worked out at 65.9%; in assay [14], 9.75%; in [15], 46.5%; in [16] it was 8.54%; in assay [17], 47%; in assay [18] it was 1.4%. For the same compound, the inhibition in assay [19] is 4.23%; in assay [20], 17.2%.

In the case of `COc1cc(N2CCN(C(C)C)CC2)ccc1Nc1nc(Nc2ccc(F)cc2C(N)=O)c2cc[nH]c2n1`, the inhibition is 15.7% in assay [1]; -0.5% in assay [2]; 0.42% in assay [3]; 2.56% in assay [4]; 4.69% in [5]; 1.59% in [6]. Moreover, the inhibition in assay [7] was found to be 5.72%; in assay [8], 61.7%; in [9], 84.3%; in assay [10], 59.9%; in assay [11] it was 83.9%; in assay [12], 38.8%. The inhibition in [13] worked out at 79.8%; in assay [14] it was 11.5%; in [15] it was 55%; in [16] it was 6%; in assay [17] it was 25.4%; in assay [18] it was 5.37%. In addition, the figures for the inhibition in [19] and in assay [20] were 5.35% and 1.79%, respectively.
